# Results: the supplement of paper PMC10849652
# About 7,900 targets were measured; listed, in parts, are those with a hit and a random draw of the rest. About 0.6% of all pairs of compound and target were hits. Values without a mark were called inactive.
# Experiments:
# Experiment in all cases: log2 fold change, soluble protein after heating vs DMSO (PISA); higher = thermal stabilisation; K562 cells, 10 uM, 30 min; active = over 0.2 and 3.5 SD of the protein, either way, in both replicates (recomputed)
# [1] = compound: CC1=C(C=C(C=C1)NC(=O)C2=CC(=CC=C2)C(C)(C)C#N)NC3=CC4=C(C=C3)N=CN(C4=O)C
# Procedure, shortened: (§1)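 Soluble protein was quantified by TMTpro 16plex LC-MS/MS after channel sums were equalised. It was obtained as the supernatant after 21,000xg for 90 min from pooled aliquots of K562 cells (2×10^6 cells/mL, 10 μM compound, 30 min) heated for 3 min across 48°C-58°C and extracted in PBS with 0.5% NP-40 at 4°C. Thermal stability values are relative to control samples and come from duplicates. They are given as log2 fold changes.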
# [2] = compound: CC1=C(C=C(C=C1)NC(=O)C2=CC(=CC=C2)N(C)C)NC(=O)C3=CC=C(C=C3)O
# Procedure, shortened: as §1
# [3] = compound: CC1=CC=C(C=C1)SC2=C3C=C(SC3=CN=C2)C(=O)N
# Procedure, shortened: as §1
# [4] = compound: CC1=NC(=CC=C1)C2=C(N=C(N2)C(C)(C)C)C3=CC4=NC=CN=C4C=C3
# Procedure, shortened: as §1
# [5] = compound: CCCCN(Cc1ccc(C(=O)NO)cc1)C(=O)Nc1ccccc1 [Nexturastat A]
# Procedure, shortened: as §1
# [6] = compound: CCCS(=O)(=O)Nc1ccc(F)c(C(=O)c2c[nH]c3ncc(-c4ccc(Cl)cc4)cc23)c1F [vemurafenib]
# Procedure, shortened: as §1
# [7] = compound: CCCS(=O)(=O)Nc1ccc(F)c(C(=O)c2c[nH]c3ncc(Cl)cc23)c1F
# Procedure, shortened: as §1
# [8] = compound: CCCc1cc(C)[nH]c(=O)c1CNC(=O)c1cc(-c2ccnc(N3CCN(C)CC3)c2)cc2c1cnn2C(C)C
# Procedure, shortened: as §1
# [9] = compound: CCN(CC)Cc1ccc2cc(COC(=O)Nc3ccc(C(=O)NO)cc3)ccc2c1 [givinostat]
# Procedure, shortened: as §1
# [10] = compound: CCN(CCCOc1ccc2c(Nc3cc(CC(=O)Nc4cccc(F)c4)[nH]n3)ncnc2c1)CCOP(=O)(O)O [barasertib]
# Procedure, shortened: as §1
# [11] = compound: CC[C@@H]1C(=O)N(C)c2cnc(Nc3ccc(C(=O)NC4CCN(C)CC4)cc3OC)nc2N1C1CCCC1
# Procedure, shortened: as §1
# [12] = compound: CC[C@@H]1C(=O)N(C)c2cnc(Nc3ccc(C(=O)N[C@H]4CC[C@H](N5CCN(CC6CC6)CC5)CC4)cc3OC)nc2N1C(C)C [volasertib]
# Procedure, shortened: as §1
# [13] = compound: CC[C@H](C)[C@@H](C(=O)N[C@@H]([C@@H](C)O)C(=O)N[C@@H](CC(C)C)C(=O)[C@]1(CO1)C)NC(=O)[C@H]([C@@H](C)CC)N(C)C(=O)C [epoxomicin]
# Procedure, shortened: as §1
# [14] = compound: CCn1c(C(=O)N(C2CC2)C2CC2)cc2c3c(ncn3C)c(Nc3cc(C)n(C)n3)nc21
# Procedure, shortened: as §1
# [15] = compound: CCn1cc(-c2ccnc3[nH]c(-c4cccc(CN(C)C)c4)cc23)c(-c2ccc(NC(=O)N(C)C)cc2)n1
# Procedure, shortened: as §1
# [16] = compound: CN(C)CC(=O)Nc1ccc2[nH]c(=O)c3ccccc3c2c1
# Procedure, shortened: as §1
# [17] = compound: CN(CCOC1=CC=C(C=C1)C[C@H]2C(=O)NC(=O)S2)C3=CC=CC=N3 (racemic) [rosiglitazone]
# Procedure, shortened: as §1
# [18] = compound: CN1C2=C(C3=C1C(=O)N(N=C3)CC4=CC(=CC=C4)N)SC(=C2)S(=O)C
# Procedure, shortened: as §1
# [19] = compound: CN1CCC(CNc2ccc3ncc(-c4cccc(OC(F)(F)F)c4)n3n2)CC1
# Procedure, shortened: as §1
# [20] = compound: CC[C@H](C)N1C=C(C2=C(C=C(C=C21)C3=CN=C(C=C3)N4CCNCC4)C(=O)NCC5=C(C=C(NC5=O)C)C)C
# Procedure, shortened: as §1
# UniProt Q13111, sequence (Q13111 whole entry, looked up): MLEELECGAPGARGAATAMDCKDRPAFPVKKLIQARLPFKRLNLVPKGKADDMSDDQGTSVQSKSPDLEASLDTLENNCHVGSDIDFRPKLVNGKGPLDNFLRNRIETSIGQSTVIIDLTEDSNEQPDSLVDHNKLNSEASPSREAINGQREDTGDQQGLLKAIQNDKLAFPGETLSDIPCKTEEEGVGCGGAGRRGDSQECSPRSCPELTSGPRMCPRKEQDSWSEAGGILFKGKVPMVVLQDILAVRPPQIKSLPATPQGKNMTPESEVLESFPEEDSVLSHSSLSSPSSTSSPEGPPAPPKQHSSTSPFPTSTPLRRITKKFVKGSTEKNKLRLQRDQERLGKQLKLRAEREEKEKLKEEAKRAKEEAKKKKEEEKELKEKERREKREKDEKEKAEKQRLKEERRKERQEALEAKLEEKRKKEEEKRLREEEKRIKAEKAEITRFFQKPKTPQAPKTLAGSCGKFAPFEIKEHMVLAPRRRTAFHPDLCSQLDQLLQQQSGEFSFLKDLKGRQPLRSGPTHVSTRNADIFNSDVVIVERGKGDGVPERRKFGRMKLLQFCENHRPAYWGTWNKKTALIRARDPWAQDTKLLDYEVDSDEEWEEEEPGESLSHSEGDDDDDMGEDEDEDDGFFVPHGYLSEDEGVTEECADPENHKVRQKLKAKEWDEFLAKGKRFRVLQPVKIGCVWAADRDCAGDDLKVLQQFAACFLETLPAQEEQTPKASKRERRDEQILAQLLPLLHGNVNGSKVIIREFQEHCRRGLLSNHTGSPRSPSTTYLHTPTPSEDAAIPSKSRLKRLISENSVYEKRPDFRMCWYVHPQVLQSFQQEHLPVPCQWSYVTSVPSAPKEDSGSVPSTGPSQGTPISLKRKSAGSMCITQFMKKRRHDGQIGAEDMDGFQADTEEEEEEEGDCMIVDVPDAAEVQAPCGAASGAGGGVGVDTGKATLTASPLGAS
# UniProt Q9UNS2, sequence (Q9UNS2 whole entry, looked up): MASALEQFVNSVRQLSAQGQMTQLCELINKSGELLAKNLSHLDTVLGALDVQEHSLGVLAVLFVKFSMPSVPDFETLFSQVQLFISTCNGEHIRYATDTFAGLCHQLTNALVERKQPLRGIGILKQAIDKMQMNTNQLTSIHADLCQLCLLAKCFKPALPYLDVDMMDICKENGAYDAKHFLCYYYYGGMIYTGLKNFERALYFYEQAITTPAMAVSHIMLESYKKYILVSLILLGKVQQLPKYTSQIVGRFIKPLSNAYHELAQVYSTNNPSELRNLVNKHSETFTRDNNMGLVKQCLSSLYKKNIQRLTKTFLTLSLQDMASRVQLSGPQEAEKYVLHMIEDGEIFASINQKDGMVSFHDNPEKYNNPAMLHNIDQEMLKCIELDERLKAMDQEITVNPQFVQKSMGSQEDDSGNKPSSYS
# UniProt Q96MX0, sequence (Q96MX0 whole entry, looked up): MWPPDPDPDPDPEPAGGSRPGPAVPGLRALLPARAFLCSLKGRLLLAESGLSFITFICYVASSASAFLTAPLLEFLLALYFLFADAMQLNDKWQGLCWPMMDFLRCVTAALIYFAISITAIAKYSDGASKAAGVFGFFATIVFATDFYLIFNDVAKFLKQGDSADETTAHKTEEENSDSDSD
# UniProt Q86X95, sequence (Q86X95 whole entry, looked up): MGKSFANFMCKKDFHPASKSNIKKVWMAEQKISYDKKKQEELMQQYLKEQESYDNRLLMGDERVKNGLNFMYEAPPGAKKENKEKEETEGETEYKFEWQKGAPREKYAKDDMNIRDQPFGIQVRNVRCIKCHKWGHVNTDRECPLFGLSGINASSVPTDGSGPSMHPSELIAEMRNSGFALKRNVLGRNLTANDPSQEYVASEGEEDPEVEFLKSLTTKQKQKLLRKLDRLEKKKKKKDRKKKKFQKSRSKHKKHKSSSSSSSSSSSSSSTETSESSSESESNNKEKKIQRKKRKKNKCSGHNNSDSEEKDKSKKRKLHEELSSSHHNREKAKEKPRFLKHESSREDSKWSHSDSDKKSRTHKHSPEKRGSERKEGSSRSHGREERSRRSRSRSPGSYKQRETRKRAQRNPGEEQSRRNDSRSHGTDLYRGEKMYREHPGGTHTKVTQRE
# UniProt P49336, sequence (P49336 whole entry, looked up): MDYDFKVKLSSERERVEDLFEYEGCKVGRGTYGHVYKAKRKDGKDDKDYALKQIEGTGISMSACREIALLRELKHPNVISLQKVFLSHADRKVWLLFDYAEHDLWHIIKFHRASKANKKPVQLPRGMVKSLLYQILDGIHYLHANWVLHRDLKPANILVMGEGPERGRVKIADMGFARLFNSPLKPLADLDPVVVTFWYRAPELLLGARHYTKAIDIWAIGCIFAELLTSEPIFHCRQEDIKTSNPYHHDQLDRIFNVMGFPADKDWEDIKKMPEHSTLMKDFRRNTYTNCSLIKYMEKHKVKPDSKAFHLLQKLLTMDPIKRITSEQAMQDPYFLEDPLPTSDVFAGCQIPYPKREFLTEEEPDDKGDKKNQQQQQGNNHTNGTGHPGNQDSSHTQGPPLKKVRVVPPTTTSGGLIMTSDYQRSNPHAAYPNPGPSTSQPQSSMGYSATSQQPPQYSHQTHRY
# UniProt Q6UUV7, sequence (Q6UUV7 whole entry, looked up): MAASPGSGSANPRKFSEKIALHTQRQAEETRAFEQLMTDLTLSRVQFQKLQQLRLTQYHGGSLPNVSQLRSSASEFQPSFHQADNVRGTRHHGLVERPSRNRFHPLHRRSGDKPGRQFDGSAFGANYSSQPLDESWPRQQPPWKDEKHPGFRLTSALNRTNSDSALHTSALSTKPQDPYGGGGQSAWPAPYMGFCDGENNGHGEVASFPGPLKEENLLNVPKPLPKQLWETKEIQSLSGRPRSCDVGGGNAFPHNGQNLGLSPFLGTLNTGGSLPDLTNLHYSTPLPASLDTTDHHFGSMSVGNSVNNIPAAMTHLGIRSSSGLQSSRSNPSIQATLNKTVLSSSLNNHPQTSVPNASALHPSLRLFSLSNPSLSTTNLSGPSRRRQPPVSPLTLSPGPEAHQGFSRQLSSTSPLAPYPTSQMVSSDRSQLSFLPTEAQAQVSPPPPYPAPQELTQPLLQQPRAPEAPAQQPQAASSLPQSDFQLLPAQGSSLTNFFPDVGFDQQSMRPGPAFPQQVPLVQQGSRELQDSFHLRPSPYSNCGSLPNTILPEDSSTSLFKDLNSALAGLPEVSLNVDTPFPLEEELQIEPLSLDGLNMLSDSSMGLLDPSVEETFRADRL
# UniProt Q96LT7, sequence (Q96LT7 whole entry, looked up): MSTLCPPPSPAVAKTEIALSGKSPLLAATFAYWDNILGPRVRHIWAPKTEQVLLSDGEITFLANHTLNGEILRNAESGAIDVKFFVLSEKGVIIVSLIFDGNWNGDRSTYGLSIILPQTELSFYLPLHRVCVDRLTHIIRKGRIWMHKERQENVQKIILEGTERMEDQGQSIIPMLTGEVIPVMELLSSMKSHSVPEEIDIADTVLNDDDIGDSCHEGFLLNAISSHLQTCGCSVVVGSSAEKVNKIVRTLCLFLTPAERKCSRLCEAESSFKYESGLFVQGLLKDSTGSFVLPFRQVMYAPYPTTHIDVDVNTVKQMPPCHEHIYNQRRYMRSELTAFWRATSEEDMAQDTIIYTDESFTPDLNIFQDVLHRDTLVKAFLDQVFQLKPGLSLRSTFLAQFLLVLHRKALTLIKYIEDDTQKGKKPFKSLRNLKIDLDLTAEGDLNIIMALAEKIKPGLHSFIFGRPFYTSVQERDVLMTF
# UniProt P48730, sequence (P48730 whole entry, looked up): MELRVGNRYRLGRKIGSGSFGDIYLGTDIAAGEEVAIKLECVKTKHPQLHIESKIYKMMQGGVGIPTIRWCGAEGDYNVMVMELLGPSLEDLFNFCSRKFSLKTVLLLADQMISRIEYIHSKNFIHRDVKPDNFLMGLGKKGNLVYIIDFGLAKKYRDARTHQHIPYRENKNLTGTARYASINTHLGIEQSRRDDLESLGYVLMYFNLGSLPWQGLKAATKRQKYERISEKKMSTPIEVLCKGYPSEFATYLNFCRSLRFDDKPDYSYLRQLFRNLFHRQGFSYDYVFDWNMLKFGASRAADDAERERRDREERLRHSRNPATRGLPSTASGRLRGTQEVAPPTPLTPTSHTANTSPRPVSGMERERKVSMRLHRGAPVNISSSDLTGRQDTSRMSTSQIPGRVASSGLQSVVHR
# UniProt P24863, sequence (P24863 whole entry, looked up): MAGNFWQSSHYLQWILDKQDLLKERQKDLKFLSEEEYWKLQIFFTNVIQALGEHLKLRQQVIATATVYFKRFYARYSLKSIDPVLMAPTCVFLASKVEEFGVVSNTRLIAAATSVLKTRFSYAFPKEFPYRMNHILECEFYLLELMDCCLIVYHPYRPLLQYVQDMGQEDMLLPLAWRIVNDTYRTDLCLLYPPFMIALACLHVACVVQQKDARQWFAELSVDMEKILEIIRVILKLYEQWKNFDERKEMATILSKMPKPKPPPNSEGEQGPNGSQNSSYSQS
# UniProt O95273, sequence (O95273 whole entry, looked up): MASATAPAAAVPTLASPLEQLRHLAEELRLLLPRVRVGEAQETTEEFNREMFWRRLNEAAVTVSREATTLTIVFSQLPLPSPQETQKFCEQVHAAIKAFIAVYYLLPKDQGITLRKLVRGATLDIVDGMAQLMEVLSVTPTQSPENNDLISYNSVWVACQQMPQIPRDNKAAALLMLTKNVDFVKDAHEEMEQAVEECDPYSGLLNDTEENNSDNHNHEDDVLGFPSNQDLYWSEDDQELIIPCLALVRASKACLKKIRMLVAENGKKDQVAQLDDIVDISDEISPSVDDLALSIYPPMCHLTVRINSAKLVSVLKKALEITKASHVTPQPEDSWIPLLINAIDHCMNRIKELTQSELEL
# UniProt Q14061, sequence (Q14061 whole entry, looked up): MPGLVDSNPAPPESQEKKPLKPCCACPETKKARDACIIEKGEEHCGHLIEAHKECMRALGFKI
Target,log2 fold change [1],log2 fold change [2],log2 fold change [3],log2 fold change [4],log2 fold change [5],log2 fold change [6],log2 fold change [7],log2 fold change [8],log2 fold change [9],log2 fold change [10],log2 fold change [11],log2 fold change [12],log2 fold change [13],log2 fold change [14],log2 fold change [15],log2 fold change [16],log2 fold change [17],log2 fold change [18],log2 fold change [19],log2 fold change [20]
CDK8 (UniProt P49336),0.002,-0.005,0.322,0.064,-0.125,0.041,0.044,-0.081,0.02,-0.343,0.096,-0.039,-0.098,0.027,-0.236,-0.044,-0.02,-0.025,0.356,
CIR1 (UniProt Q86X95),-0.04,-0.38,0.047,-0.018,0.199,-0.156,-0.129,0.047,-0.015,-0.105,0,0.049,-0.212,-0.015,0.055,0.142,-0.169,0.234,-0.458,
CMTM3 (UniProt Q96MX0),0.052,,0.117,-0.027,-0.119,0,0.001,-0.024,-0.016,0.098,0.066,-0.088,0.075,-0.009,0.057,0.02,-0.324 (active),0.048,-0.122,-0.061
CENPE (UniProt Q02224),-0.018,0.063,0.022,-0.096,,0.047,-0.108,,0.285,-0.1,,0.137,,-0.079,-0.039,-0.061,0.03,-0.255,0.192,
CCM2 isoform 2 (UniProt Q9BSQ5),-0.072,-0.068,-0.124,-0.002,0.102,0.008,0.009,0.052,-0.003,-0.061,-0.207,-0.412 (active),0.102,-0.047,-0.017,-0.01,0.032,-0.012,-0.233,
COPS3 isoform 2 (UniProt Q9UNS2),-0.154,0.03,0.066,-0.128,-0.113,-0.303,-0.14,-0.162,,0.065,0.079,0.031,0.059,,-0.075,-0.165,-0.046,,-0.124,0.001
CHAF1A (UniProt Q13111),0.035,-0.054,0.087,-0.116,0.088,,0.026,-0.097,0.149,0.107,0.025,-0.021,-0.039,-0.078,0.064,,-0.018,0.158,0.051,0.036
CCNT2 (UniProt O60583),0.092,0.042,-0.057,,0.348,,-0.031,0.211,,,0.035,-0.096,0.004,,-0.084,,,0.023,-0.101,0.056
CCNC (UniProt P24863),0.207,-0.072,,0.031,0.008,0.105,,-0.086,0.011,-0.024,,,0.035,0.031,-0.178,-0.011,-0.022,0.032,0.4 (active),
C9orf72 (UniProt Q96LT7),0.108,-0.009,0.027,-0.014,-0.102,-0.139,-0.038,0.007,-0.022,0.042,,-0.089,-0.008,0.003,0.226,0.075,-0.033,-0.094,0.209,0.062
C19orf54 (UniProt Q5BKX5),0.096,-0.053,0.127,-0.104,-0.025,-0.118,0.077,,0.044,,0.054,-0.06,0.094,-0.152,0.056,0.036,,-0.177,-0.141,
CCNDBP1 (UniProt O95273),-0.104,0.027,,,,-0.074,,-0.091,-0.046,0.088,0.088,,,-0.045,-0.036,-0.094,0.032,0.013,-0.048,0.133
CSNK1D (UniProt P48730),-0.001,0.003,-0.033,-0.018,0.117,0.081,-0.047,0.015,-0.254,-0.032,,-0.133,0.026,-0.088,,-0.019,-0.062,0.15,0.315,0
CFAP36 isoform 2 (UniProt Q96G28),0.005,0.024,0.054,0.066,0.023,-0.041,0.012,-0.061,-0.003,0.03,-0.159,-0.433 (active),-0.017,0.077,0.048,0.005,0.06,0.051,-0.049,
CRTC1 isoform 2 (UniProt Q6UUV9),-0.001,0.195,-0.086,0.073,0.24,-0.035,0.051,,0.158,0.015,,0.211,-0.062,-0.164,0.034,-0.069,0.065,-0.153,0.101,
COX17 (UniProt Q14061),-0.015,-0.358,,0.024,0,0.029,,0.025,0.029,,,,0.504,-0.097,-0.154,-0.051,,-0.146,0.055,0.044
CRTC3 (UniProt Q6UUV7),-0.017,0.087,0.033,,-0.049,-0.093,0.144,-0.543 (active),,0.035,,0.051,0.094,,,-0.117,0.148,,,
CASP9 (UniProt P55211),0.103,-0.091,0.032,0.021,0.045,0.107,0.111,,,,-0.083,-0.629 (active),0.054,,0.035,0.048,,0.001,-0.188,0.008
CASP10 isoform 4 (UniProt Q92851),0.015,0.026,0.085,0,0.125,-0.015,0.014,0.034,,0.121,-0.091,-0.582 (active),0.004,,0.121,-0.016,-0.093,0.023,-0.331,0.015
